Holding throughout (assay): protein-binding microarray (PBM); PBM: ~300 nM protein, 6 mM HEPES pH 7.8, 80 mM KCl, 0.5 mM EDTA, 0.5 mM EGTA, 6% glycerol, 35 ng/ul poly-dIdC, 1% milk, 1 h, room temperature; Ap Aiptasia and Nv Nematostella (sea anemones) / Co Capsaspora / Aq Amphimedon (sponge) / Dm Drosophila / Hu human; RHD is the Rel homology domain; high values mean tight binding
Settings in all cases: dsDNA, one strand shown

The target in one assay is T1, GST-Ap-NF-kB RHD (Exaiptasia pallida (Aiptasia), UniProt A0A913YAJ5 2-422).
T1 sequence: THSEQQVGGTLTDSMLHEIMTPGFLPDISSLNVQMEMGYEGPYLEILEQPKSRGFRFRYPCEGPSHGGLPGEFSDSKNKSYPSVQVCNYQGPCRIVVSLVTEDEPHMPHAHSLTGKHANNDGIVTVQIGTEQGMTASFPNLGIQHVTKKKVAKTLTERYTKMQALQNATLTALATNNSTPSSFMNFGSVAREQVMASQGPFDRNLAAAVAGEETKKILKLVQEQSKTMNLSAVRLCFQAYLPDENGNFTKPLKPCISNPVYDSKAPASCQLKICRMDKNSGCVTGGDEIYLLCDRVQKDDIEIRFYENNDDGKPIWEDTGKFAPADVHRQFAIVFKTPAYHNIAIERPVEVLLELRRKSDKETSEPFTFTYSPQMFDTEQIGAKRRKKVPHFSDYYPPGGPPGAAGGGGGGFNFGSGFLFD

Assay [1] concerns the target T2, GST-Nv-NF-kB (Cys allele) (Nematostella vectensis, UniProt E5G601 2-411).
T2 sequence: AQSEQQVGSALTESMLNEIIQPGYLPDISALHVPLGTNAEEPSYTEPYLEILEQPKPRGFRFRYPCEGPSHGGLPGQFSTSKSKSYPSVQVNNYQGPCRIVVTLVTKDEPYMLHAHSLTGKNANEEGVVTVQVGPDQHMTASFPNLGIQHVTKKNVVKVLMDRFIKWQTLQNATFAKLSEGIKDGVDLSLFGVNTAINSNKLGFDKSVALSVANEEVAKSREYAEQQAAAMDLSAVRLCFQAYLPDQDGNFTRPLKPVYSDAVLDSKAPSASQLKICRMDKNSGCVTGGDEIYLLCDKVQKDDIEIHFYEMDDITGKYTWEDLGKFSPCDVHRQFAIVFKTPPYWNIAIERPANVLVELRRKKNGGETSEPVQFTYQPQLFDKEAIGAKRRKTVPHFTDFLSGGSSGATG

For the next assay, the target named is T3, GST-Co-NF-kB (Capsaspora owczarzaki, UniProt F1ARL5 200-546).
T3 sequence: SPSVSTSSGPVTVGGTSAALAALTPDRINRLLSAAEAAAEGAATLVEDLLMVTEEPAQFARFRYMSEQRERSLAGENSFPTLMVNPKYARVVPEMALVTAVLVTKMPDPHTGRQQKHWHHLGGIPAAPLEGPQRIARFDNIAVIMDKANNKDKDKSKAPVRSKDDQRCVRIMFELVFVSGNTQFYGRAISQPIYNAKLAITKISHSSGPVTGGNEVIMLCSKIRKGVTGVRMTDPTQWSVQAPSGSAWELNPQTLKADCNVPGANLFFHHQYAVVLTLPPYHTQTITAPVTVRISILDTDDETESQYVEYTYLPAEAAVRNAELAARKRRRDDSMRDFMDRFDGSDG

The next assay deals with T4, GST-Aq-NF-kB (Amphimedon queenslandica, UniProt A9Y5G7 2-389).
T4 sequence: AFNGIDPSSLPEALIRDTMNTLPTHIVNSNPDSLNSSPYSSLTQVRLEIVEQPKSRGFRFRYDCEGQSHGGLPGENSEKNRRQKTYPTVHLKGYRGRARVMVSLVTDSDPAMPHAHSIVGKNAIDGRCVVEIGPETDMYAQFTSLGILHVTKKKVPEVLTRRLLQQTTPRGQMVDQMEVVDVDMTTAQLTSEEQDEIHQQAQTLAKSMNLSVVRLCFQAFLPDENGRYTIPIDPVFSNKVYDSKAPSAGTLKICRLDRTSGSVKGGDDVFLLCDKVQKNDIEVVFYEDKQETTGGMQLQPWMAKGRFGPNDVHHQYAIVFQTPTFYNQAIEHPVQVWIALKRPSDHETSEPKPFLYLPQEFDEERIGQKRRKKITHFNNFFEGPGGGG

The target in assay [2] is T5, GST-Nv-NF-kB (Ser allele) (Nematostella vectensis, UniProt A7UNT2 2-411).
T5 sequence: T2 sequence with Q21R, C66S, S207N, E215Q, V217A, E225K, A268E, D399E

Another assay addresses T6, GST-Dm-Relish (Drosophila melanogaster, UniProt Q94527 99-473).
T6 sequence: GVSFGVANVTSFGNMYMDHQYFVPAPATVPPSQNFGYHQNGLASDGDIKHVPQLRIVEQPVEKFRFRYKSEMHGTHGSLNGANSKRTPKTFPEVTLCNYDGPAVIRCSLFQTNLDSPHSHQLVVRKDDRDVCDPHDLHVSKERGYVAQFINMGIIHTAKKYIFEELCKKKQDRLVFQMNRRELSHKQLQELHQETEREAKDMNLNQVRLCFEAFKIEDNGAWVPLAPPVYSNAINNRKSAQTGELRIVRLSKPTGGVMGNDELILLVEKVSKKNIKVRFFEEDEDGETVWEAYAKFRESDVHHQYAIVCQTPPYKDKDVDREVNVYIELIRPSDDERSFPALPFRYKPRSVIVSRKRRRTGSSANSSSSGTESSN

13 sequences from paper PMC5700166 can be followed below.

Positions count from the first letter of the chain named.

For “CCGATTAACATCATACAAGGGAGTGATGTTAATCGGGTCTTGATTCGCTTGACGCTGCTG”, the binding signal is 1.02 z-score in the assay with GST-Ap-NF-kB RHD, 1.41 z-score in assay [1], 1.46 z-score with GST-Co-NF-kB and 2.84 z-score with GST-Aq-NF-kB.

In the case of “CCGATTAACATCACAAATTTCCCTGATGTTAATCGGGTCTTGATTCGCTTGACGCTGCTG”, the binding signal with GST-Ap-NF-kB RHD turned out to be 4.62 z-score; in assay [1] it was 6.4 z-score; in assay [2], 6.92 z-score; in the assay with GST-Co-NF-kB, 5.22 z-score; with GST-Dm-Relish it was 3.72 z-score; with GST-Aq-NF-kB it was 6.5 z-score.

In the case of “CCGATTAACATCAGGTAATTACCTGATGTTAATCGGGTCTTGATTCGCTTGACGCTGCTG”, the binding signal with GST-Ap-NF-kB RHD worked out at 2.06 z-score; in assay [1], 4.18 z-score; in assay [2], 5.28 z-score; with GST-Dm-Relish, 5.43 z-score; with GST-Aq-NF-kB, 5.11 z-score.

With “CCGATTAACATCAGAATCTCCCATGATGTTAATCGGGTCTTGATTCGCTTGACGCTGCTG”, the binding signal with GST-Ap-NF-kB RHD stood at 1.74 z-score; in assay [1], 2.74 z-score; with GST-Co-NF-kB, 1.64 z-score; in the assay with GST-Aq-NF-kB, 2.73 z-score.

For the sequence “CCGATTAACATCATTTCCCTTGATGATGTTAATCGGGTCTTGATTCGCTTGACGCTGCTG”, the binding signal was found to be 1.97 z-score in the assay with GST-Ap-NF-kB RHD, 4.19 z-score in assay [1], 1.95 z-score with GST-Co-NF-kB and 3.49 z-score with GST-Aq-NF-kB.

Regarding “CCGATTAACATCAAAATTCCCTCTGATGTTAATCGGGTCTTGATTCGCTTGACGCTGCTG”, the binding signal was found to be 5.17 z-score in the assay with GST-Ap-NF-kB RHD; 7.29 z-score in assay [1]; 7.2 z-score in assay [2]; 3.2 z-score with GST-Co-NF-kB; 5.36 z-score with GST-Dm-Relish; 6.5 z-score in the assay with GST-Aq-NF-kB.

As for “CCGATTAACATCAGGGGAACTAATGATGTTAATCGGGTCTTGATTCGCTTGACGCTGCTG”, the binding signal in the assay with GST-Ap-NF-kB RHD stood at 4.99 z-score; in assay [1], 5.41 z-score; in assay [2], 6.66 z-score; with GST-Co-NF-kB, 6.12 z-score; with GST-Dm-Relish, 4.37 z-score; with GST-Aq-NF-kB, 4.07 z-score.

Regarding “CCGATTAACATCACGCCCCCCCCTGATGTTAATCGGGTCTTGATTCGCTTGACGCTGCTG”, the binding signal is 5.3 z-score with GST-Ap-NF-kB RHD; 4.2 z-score in assay [1]; 4.8 z-score in assay [2]; 3.87 z-score with GST-Co-NF-kB; 4.72 z-score with GST-Dm-Relish; 4.89 z-score with GST-Aq-NF-kB.

For “CCGATTAACATCAAGCGTTTCCCTGATGTTAATCGGGTCTTGATTCGCTTGACGCTGCTG”, the binding signal with GST-Ap-NF-kB RHD amounted to 2.29 z-score; in assay [1], 3.6 z-score; in the assay with GST-Co-NF-kB, 2.62 z-score; with GST-Aq-NF-kB, 2.82 z-score.

Turning to “CCGATTAACATCAGGGGAAGAAATGATGTTAATCGGGTCTTGATTCGCTTGACGCTGCTG”, the binding signal with GST-Ap-NF-kB RHD was 4.46 z-score; in assay [1], 5.99 z-score; in assay [2], 6.85 z-score; with GST-Co-NF-kB it was 8.71 z-score; with GST-Dm-Relish, 6.53 z-score; with GST-Aq-NF-kB it was 4.68 z-score.

As for “CCGATTAACATCAGAGTTTCCCATGATGTTAATCGGGTCTTGATTCGCTTGACGCTGCTG”, the binding signal is 3.08 z-score with GST-Ap-NF-kB RHD, 3.42 z-score in assay [1], 3.76 z-score with GST-Co-NF-kB and 3.07 z-score in the assay with GST-Aq-NF-kB.

Turning to “CCGATTAACATCACGATTTTCCCTGATGTTAATCGGGTCTTGATTCGCTTGACGCTGCTG”, the binding signal with GST-Ap-NF-kB RHD amounted to 3.77 z-score; in assay [1] it was 5.64 z-score; in assay [2], 7.32 z-score; with GST-Co-NF-kB, 4.9 z-score; with GST-Dm-Relish it was 1.65 z-score; in the assay with GST-Aq-NF-kB, 4.47 z-score.

On to “CCGATTAACATCAGGGAGACCCCTGATGTTAATCGGGTCTTGATTCGCTTGACGCTGCTG”, for which the binding signal came out at 6.28 z-score with GST-Ap-NF-kB RHD; 3.82 z-score in assay [1]; 1.04 z-score in assay [2]; 2.28 z-score in the assay with GST-Co-NF-kB; 6.09 z-score with GST-Dm-Relish; 6.87 z-score with GST-Aq-NF-kB.
